BH1578 lux ind: inducers of Vibrio cholerae quorum light production without autoinducers; activation, % at 18.7 µM; AID 588436; 350,000 compounds, 0.16% hits; V. cholerae BH1578 lux reporter, luminescence, 6 h; in the data active = activation mostly above about 9.7%, no sharp cut-off
UGM FP inh: blocks M. tuberculosis UGM enzyme | AID 504406 | inhibition, % at 10 µM | 320,000 compounds, 0.06% hits | P9WIQ1 | purified UGM, fluorescence polarization probe displacement; in the data active = inhibition above about 10%, passing the limit was not always enough
Yp Topo-I inh: inhibitors of Yersinia pestis topoisomerase I; Y. pestis Topo-I cleavage product accumulation, plate reader; activity, % at 10 µM; 360,000 compounds, 0.064% hits; in the data active = activity above about 50%, passing the limit was not always enough
PrP 5UTR inh: inhibition of PrP 5' UTR reporter expression; cell-based PrP 5' UTR mRNA reporter, plate reader; inhibition, % (test concentration not listed); 340,000 compounds, 0.35% hits; AID 488862; in the data active = inhibition above about 52%; also: 0 = median of the neutral control wells
TcdB GH inh: TcdB glycohydrolase inhibition; 350,000 compounds, 0.24% hits; TcdB glycohydrolase enzymatic assay, plate reader; AID 652162; inhibition, % at 9.99 µM; P18177; in the data active = inhibition above about 10%
Target sequence (P18177 whole entry, looked up): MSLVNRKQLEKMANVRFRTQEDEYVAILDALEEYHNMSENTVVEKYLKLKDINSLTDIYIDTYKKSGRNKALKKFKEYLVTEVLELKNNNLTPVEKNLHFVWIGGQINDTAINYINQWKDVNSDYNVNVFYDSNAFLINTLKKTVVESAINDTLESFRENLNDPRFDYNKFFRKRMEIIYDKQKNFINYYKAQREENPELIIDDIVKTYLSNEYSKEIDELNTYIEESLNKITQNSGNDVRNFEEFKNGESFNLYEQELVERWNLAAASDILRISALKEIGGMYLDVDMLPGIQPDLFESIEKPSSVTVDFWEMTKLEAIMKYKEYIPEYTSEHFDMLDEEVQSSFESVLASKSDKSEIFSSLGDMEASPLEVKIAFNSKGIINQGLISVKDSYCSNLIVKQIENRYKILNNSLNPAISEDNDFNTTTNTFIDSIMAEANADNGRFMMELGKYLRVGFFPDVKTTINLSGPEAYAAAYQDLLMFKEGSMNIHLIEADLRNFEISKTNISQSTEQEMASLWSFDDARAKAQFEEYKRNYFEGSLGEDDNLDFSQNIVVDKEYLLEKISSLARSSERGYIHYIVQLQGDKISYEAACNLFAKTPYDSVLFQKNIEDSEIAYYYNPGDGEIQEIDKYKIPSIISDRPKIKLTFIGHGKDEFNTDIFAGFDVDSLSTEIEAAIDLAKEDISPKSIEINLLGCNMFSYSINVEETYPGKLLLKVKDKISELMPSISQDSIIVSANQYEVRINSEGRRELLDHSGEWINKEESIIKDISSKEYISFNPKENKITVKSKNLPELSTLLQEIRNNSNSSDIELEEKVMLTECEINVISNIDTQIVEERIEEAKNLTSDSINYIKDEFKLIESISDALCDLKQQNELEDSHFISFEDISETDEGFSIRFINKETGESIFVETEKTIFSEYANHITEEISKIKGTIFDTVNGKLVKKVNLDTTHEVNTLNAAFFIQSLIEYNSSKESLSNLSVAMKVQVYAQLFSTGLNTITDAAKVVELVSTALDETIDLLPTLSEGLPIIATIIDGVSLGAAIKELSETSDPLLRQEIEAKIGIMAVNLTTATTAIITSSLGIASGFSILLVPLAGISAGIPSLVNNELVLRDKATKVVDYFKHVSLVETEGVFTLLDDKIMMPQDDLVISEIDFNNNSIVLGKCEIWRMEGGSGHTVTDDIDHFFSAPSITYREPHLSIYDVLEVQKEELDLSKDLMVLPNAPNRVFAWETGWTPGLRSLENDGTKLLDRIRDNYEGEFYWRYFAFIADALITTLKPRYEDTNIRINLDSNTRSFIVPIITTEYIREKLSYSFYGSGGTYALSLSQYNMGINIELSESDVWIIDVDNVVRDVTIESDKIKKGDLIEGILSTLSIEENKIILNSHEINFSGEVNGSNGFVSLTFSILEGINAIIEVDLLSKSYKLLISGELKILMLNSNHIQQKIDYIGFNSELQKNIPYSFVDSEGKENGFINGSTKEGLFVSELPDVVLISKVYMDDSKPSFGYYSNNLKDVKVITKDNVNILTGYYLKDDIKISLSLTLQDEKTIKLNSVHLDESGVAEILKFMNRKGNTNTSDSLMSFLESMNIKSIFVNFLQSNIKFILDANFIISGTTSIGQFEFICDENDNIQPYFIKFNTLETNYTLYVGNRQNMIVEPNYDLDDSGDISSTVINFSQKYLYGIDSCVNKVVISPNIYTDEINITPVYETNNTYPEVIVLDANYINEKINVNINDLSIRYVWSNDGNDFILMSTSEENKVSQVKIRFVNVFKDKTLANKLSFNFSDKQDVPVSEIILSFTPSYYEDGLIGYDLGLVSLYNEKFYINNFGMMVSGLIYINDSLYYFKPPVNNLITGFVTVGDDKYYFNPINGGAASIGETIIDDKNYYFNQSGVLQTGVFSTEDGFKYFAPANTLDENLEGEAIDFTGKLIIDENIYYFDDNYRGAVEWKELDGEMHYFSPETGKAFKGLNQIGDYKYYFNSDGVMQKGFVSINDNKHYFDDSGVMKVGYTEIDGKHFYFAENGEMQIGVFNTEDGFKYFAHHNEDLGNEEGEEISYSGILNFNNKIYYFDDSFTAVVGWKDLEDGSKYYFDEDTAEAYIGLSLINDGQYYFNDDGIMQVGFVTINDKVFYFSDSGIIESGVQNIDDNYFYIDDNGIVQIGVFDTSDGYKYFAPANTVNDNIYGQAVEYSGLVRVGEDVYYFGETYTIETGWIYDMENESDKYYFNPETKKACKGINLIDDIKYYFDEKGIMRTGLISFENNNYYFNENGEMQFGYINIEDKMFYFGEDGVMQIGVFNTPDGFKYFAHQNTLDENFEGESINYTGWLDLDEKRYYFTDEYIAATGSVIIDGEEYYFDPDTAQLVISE
* = called active by the depositor; i = inactive; . = not tested or not shown; ! = not active in a repeat. A selection: hits, their analogues and other compounds. The true share with any hit is near 0.65%.

SMILES	BH1578 lux ind	UGM FP inh	Yp Topo-I inh	PrP 5UTR inh	TcdB GH inh
CCC(=O)N[C@H]1CC[C@@H](CCn2cc(C3CC3)nn2)O[C@H]1CO	.	.	.	.	-1.5
CCCNC(=O)C[C@@H]1C[C@H]2c3cc(NC(=O)NC4CCCC4)ccc3O[C@H]2[C@@H](CO)O1	.	.	.	.	-0.5
C[C@H](CO)N1C[C@H](C)[C@H](CN(C)C(=O)Nc2ccc3c(c2)OCO3)Oc2ccc(NS(=O)(=O)c3cccs3)cc2CC1=O	.	.	.	.	0.4
O=C(Cc1ccc(Cl)cc1)NC1CCCCCC1	i	0.1	-0.1	-32.4	-6.0
O=C(C[C@@H]1C=C[C@@H](NC(=O)Nc2ccc(C(F)(F)F)cc2)[C@@H](CO)O1)NCc1cc(F)cc(F)c1	.	.	.	.	1.4
COC(=O)c1ccc(Cn2cnc3c(sc4nc(N5CCOCC5)c5c(c43)CCCC5)c2=O)o1	i	1.6	52.0*	-7.8	.
CCCOc1ccc(/C=N/NC(=O)CSc2ccccn2)cc1OC	-0.2	2.8	-1.1	-28.2	0.0
COc1ccc(-c2cn[nH]c2-c2ccc(O)cc2O)cc1	-1.2	-0.7	1.0	7.8	15.1*
COc1ccc(-c2ccc([C@@H]3[C@H](CO)N4CCCCN(C(=O)NC(C)C)C[C@@H]34)cc2)cc1	.	.	.	.	1.9
CCCCCn1nc(-c2ccccc2)c2nc3ccccc3nc21	-1.2	37.7*	6.6	-21.8	.
Cc1ccccc1S(=O)(=O)NCC[C@@H]1CC[C@H](NS(=O)(=O)c2ccccc2C)[C@H](CO)O1	.	.	.	.	1.6
Cc1ccc(Nc2nc(N)nc(-c3oc4ccccc4c3C)n2)cc1	-1.1	-1.8	15.4	69.8*	.
CCS(=O)(=O)NCC[C@H]1CC[C@H](NS(=O)(=O)c2ccccc2C)[C@H](CO)O1	.	.	.	.	1.4
NS(=O)(=O)c1cc2c(cc1Cl)NCNS2(=O)=O	23.8*	.	-4.1	6.5	0.5
C[C@H]1CN([C@@H](C)CO)S(=O)(=O)c2ccc(C#CC3CC3)cc2O[C@@H]1CN(C)C(=O)c1cnccn1	.	.	.	.	0.6
C[C@@H]1CN([C@@H](C)CO)C(=O)c2cc(NS(=O)(=O)c3ccccc3)ccc2O[C@@H](C)CCCCO[C@@H]1CN(C)S(=O)(=O)c1ccccc1	.	.	.	.	-0.8
CCOC(=O)c1cnc2ccc(Cl)cc2c1NCCN(C)C	0.3	20.2*	4.3	-15.5	.
CC(=O)C(Sc1nccc(-c2cccs2)n1)C(C)=O	i	1.2	-5.4	-25.4	14.6*
C[C@H](CO)N1C[C@H](C)[C@@H](CN(C)C(=O)Nc2ccc(C(F)(F)F)cc2)Oc2c(NS(=O)(=O)c3ccccc3)cccc2C1=O	i	-0.9	3.9	-19.1	10.3*!
CCCNC(=O)[C@@H]1[C@@H](CO)[C@@H]2Cn3c(ccc(-c4cccc(C(=O)N(C)C)c4)c3=O)[C@H]1N2	.	.	.	.	-10.6
CNC[C@H]1OCCCC[C@@H](C)Oc2ccc(NS(=O)(=O)c3ccccc3)cc2C(=O)N([C@H](C)CO)C[C@H]1C	.	.	.	.	0.0
O=C(CC(=O)N/N=C/c1ccc(O)cc1)N/N=C/c1ccc(O)cc1	i	1.2	1.7	-22.5	24.4*
CC(C)NC(=O)[C@@]1(c2ccc([N+](=O)[O-])cc2)CC(=O)N(CC23CC4CC(CC(C4)C2)C3)[C@@H]1c1ccc(CO)cc1	.	.	.	.	0.2
O=c1[nH]nc(-c2ccc(F)cc2)cc1Cc1ccccc1	i	0.3	18.0	-24.5	10.1*
Cc1ccc(Oc2c(CO)c(-c3ccccc3)nn2C)cc1	0.6	3.7	11.4	-20.8	12.0*
SMILES	BH1578 lux ind	UGM FP inh	Yp Topo-I inh	PrP 5UTR inh	TcdB GH inh
CC(C)NC(=O)Nc1ccc2c(c1)CC(=O)N([C@@H](C)CO)C[C@@H](C)[C@H](CN(C)CC1CCCCC1)O2	.	.	.	.	1.0
COc1ccccc1N1CCN(C(=O)c2cc3n(n2)C(C(F)(F)F)CC(c2ccco2)N3)CC1 (stereo not given)	-0.6	-0.2	30.9	-7.9	.
C[C@H](CO)N1C[C@H](C)[C@@H](CN(C)C(=O)Nc2ccc(C(F)(F)F)cc2)Oc2c(cccc2N(C)C)C1=O	i	-1.3	20.8	-0.3	14.1*
COc1ccc2c3c([nH]c2c1)[C@@H](CO)N(C(=O)C1CCCCC1)CC31CCN(S(C)(=O)=O)CC1	.	.	.	.	0.3
COc1ccc(C(=O)NCCCCc2ccccc2)cc1	0.8	3.7	9.4	.	1.3
O=C(CCN1C(=O)C2C3C=CC(C3)C2C1=O)NC1CCCc2ccccc21 (stereo not given)	66.5*	1.2	0.0	-9.6	.
COc1cc(/C=N/NC(=O)CSc2ccccn2)ccc1O	i	0.8	-0.3	0.1	10.9*
COc1ccc(C(=O)N2CCOCC2)cc1S(=O)(=O)N1CCCc2ccccc21	0.1	-3.3	2.8	-20.5	11.9*
COc1cccc(-c2ccc([C@@H]3[C@@H](C#N)N(C(=O)c4ccccn4)[C@@H]3CO)cc2)c1	.	.	.	.	0.0
COc1ccc(-c2ccc3c(c2)[C@H]2[C@H](CCN2C(=O)CN2CCOCC2)[C@@H](CO)N3)cc1	.	.	.	.	14.5*
C[C@@H]1CN([C@H](C)CO)S(=O)(=O)c2ccc(-c3ccccc3)cc2O[C@H]1CN(C)S(C)(=O)=O	.	.	.	.	-5.4
CC(C)Sc1nnc(NC(=O)c2ccco2)s1	i	-0.9	3.6	-39.8	22.0*
CC(=C/c1ccc(C(C)C)cc1)/C=N/NC(=O)CSc1ccccn1	-0.2	-2.2	60.7*	-57.5	0.4
CCCCCCCNC(=O)C1(CC2CC(c3cccc(Br)c3)=NO2)CCN(C(=O)C2CCCC2)CC1 (stereo not given)	i	0.3	60.2*	-13.9	0.4
CCNC(=O)[C@@H]1[C@@H](CO)[C@@H]2Cn3c(ccc(-c4ccccc4)c3=O)[C@@H]2N1CC	.	.	.	.	-7.8
COc1ccc(-c2ccc3c(c2)[C@@H]2[C@@H](CCN2C(=O)CN2CCOCC2)[C@H](CO)N3)cc1	.	.	.	.	12.3*
CCCCn1c(NCc2ccc(N(C)C)cc2)nc2ccccc21	-0.2	0.9	8.1	-25.4	-3.6
COc1ccc(NC(=O)Nc2ccc3c(c2)C(=O)N([C@@H](C)CO)C[C@@H](C)[C@H](CN(C)C(=O)c2ccccc2)OCCCC[C@@H](C)O3)cc1	.	.	.	.	-1.9
Cc1noc(C)c1COC(=O)CCCOc1ccc(Cl)cc1Cl	-6.7	0.4	61.4*	-7.1	.
CC(OC(=O)[C@@H](NC(=O)OCc1ccccc1)C(C)C)C(=O)Nc1ccc(N2CCOCC2)cc1 (stereo not given in full)	i	.	-2.9	11.1	10.8*
COc1ccc(C)cc1NS(=O)(=O)c1ccc(-c2cnc(C3CC3)o2)cc1	-0.2	2.3	25.7	75.5*	0.0
Cc1ccc([N+](=O)[O-])cc1NC(=O)c1ccc2c(c1)OCO2	i	-1.9	-5.5	-27.0	1.3
COc1cccc(OCCSc2nnc3sc4ccccc4n23)c1	-16.7	0.0	29.5	-3.7	.
COc1ccc(NC(c2ccccc2)c2ccncc2)cc1 (stereo not given)	0.6	-0.5	-3.4	-12.5	15.8*
CCOC(=O)c1c(C)[nH]c(C)c1C(=O)COC(=O)/C=C/c1ccc(OC)cc1	i	.	-0.6	-47.5	1.3
CCCCn1c(=S)[nH]c2c(=O)n(C)c(=O)n(C)c21	1.4	.	1.0	.	52.4*
Cc1cc(N2C(=O)C(O)=C(C(=O)c3cc4ccccc4o3)C2c2cccc(Br)c2)no1 (stereo not given)	-0.7	2.4	77.9*	-6.9	1.0
CC=Cc1ccc2n(c1=O)C[C@@H]1[C@@H](CO)[C@H](C(=O)NCc3cccc(F)c3)[C@H]2N1S(C)(=O)=O (mixture of isomers)	.	.	.	.	0.7
